Test [1] addresses Estrogen receptor (Homo sapiens) (UniProt P03372). Put plainly: qHTS assay for small molecule antagonists of estrogen receptor alpha signaling (AID 588513; active means well fitted curve in the direction sought with a large enough effect in the signal ratio, with a control signal flat, not every such curve was filed as active; the % refers to the signal ratio; further: on the % scale 0 is the no-effect control and ±100 the full control effect). An outline of the steps: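 Antagonist-mode qHTS in ER-alpha-UAS-bla HEK 293 cells: compound titration, 0.5nM estradiol for 18 h, CCF4 fluorescence, Hill-derived IC50.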
Test [2] has the same target. As to the kind of experiment: qHTS assay for small molecule agonists of estrogen receptor alpha signaling (AID 588514; calls by dose curve;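 further: 0% = vehicle only and 100% = reference agonist; nearly all actives have a fitted effect of over 70% in size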). An outline of the steps:
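Reporter-gene assay. […] controls beta-lactamase in HEK 293 GripTite cells; after 18 hrs with compound, CCF4 substrate is added for 2 hrs and fluorescence is read.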
(Quantitative high-throughput screening tests each substance at several concentrations.)

The target in test [3] is Glucocorticoid receptor (Homo sapiens) (UniProt P04150). As to the kind of experiment: qHTS assay for small molecule agonists of glucocorticoid receptor signaling (AID 588532; active means well fitted curve in the direction sought with a large enough effect in the signal ratio, with a control signal flat; the % refers to the signal ratio;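 further: 100% = dexamethasone at 0.1 µM and 0% = DMSO only wells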). Conditions: HeLa MMTV-bla, beta-lactamase ratio, agonist, 18 h; stronger effect = higher value; percent of dexamethasone control, DMSO zero. In short, it runs like this:
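MMTV-bla HeLa, beta-lactamase reporter; medium with 1% charcoal/dextran-stripped FBS; cpds up to 92 uM, 18 h, 37 C; CCF4 readout 460/530 nm; Hill fit → EC50, efficacy vs 0.1 uM dexamethasone = 100%.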

Test [4] has the same target. As to the kind of experiment: qHTS assay for small molecule antagonists of glucocorticoid receptor signaling (AID 588533; active means well fitted inhibition curve with a large enough effect in the signal ratio, with a control signal flat, not every such curve was filed as active; the % refers to the signal ratio;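 further: cells stimulated with 2 nM dexamethasone as agonist; on the % scale 0 is the no-effect control and ±100 the full control effect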). In short, it runs like this: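 Antagonist-mode qHTS: compound titrations added to GRE-bla HeLa cells, then dexamethasone 2 nM final; 18 h, 37 C. CCF4 FRET fluorescence normalized to dexamethasone and DMSO; IC50 from Hill fit.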
The nature of test [5]: qHTS assay for small molecule antagonists of peroxisome proliferator-activated receptor delta signaling (AID 588535; active means well fitted inhibition curve with a large enough effect in the signal ratio, with a control signal flat, not every such curve was filed as active; the % refers to the signal ratio;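 on max response: cells co-treated with a PPAR-delta agonist as stimulator during compound exposure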). Conditions: HEK293T PPARd-UAS-bla, beta-lactamase FRET ratio, 18 h; 460 nm channel. In short, it runs like this: (§1)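 GeneBLAzer PPAR-delta-UAS-bla HEK293T cells in medium with 2% charcoal/dextran FBS were preincubated 5 hrs at 37 C, then given compounds, incubated 18 hrs at 37 C, and read by CCF4 beta-lactamase fluorescence; IC50 from Hill fits.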

In test [6] the target is Peroxisome proliferator-activated receptor delta (Homo sapiens) (UniProt Q03181). The test is described as above. An outline of the steps: as §1
Sequence of Peroxisome proliferator-activated receptor delta (Homo sapiens) (Q03181 whole entry, looked up): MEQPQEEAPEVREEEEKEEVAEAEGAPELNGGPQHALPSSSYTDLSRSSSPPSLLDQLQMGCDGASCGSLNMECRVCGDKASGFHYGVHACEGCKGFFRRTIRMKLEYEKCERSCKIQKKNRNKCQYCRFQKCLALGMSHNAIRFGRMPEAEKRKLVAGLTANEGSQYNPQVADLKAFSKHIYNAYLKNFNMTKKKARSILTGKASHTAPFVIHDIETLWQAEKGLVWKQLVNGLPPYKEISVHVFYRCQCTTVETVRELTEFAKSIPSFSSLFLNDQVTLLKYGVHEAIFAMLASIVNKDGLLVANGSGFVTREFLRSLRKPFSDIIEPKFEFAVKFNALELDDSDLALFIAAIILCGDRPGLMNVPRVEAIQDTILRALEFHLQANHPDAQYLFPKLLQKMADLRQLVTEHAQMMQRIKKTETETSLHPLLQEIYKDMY
Test [7] can be described thus: qHTS assay for small molecule agonists of retinoid X receptor alpha signaling (AID 588544; calls by dose curve;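 on activation: 0% = DMSO basal wells and 100% = reference agonist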). Conditions: HEK293T RXRa-UAS-bla, beta-lactamase reporter, 18 h; 530 nm emission.
Test [8] concerns the target Retinoic acid receptor RXR-alpha (Homo sapiens) (UniProt P19793). The test is described as above.
Test [9] concerns the target Thyroid hormone receptor beta (Homo sapiens) (UniProt P10828). Put plainly: qHTS assay for small molecule agonists of thyroid hormone receptor beta signaling (AID 588545; calls by dose curve). In short, it runs like this: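 HEK 293 TR-UAS-bla; agonist mode; 18 hrs, 37 C; CCF4, ex 405/em 460 and 530 nm; norm. T3 10 nM = 100%, DMSO = 0%; Hill fit → EC50, efficacy.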
Test [10] can be described thus: qHTS assay for small molecule antagonists of retinoid X receptor alpha signaling (AID 588546; active means well fitted inhibition curve with a large enough effect in the signal ratio, with a control signal flat, not every such curve was filed as active; the % refers to the signal ratio;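 further: cells stimulated with 9-cis-retinoic acid as agonist; on the % scale 0 is the no-effect control and ±100 the full control effect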). Conditions: HEK293T RXRa-UAS-bla, beta-lactamase ratio, antagonist mode; measured here: W530 green channel, cytotoxicity proxy. An outline of the steps: (§2)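 Beta-lactamase reporter inhibition, read as CCF4 fluorescence ratio (ex 405, em 460/530 nm) after 2 h at RT. HEK293T UAS-bla cells, 2500/well, were stimulated with 9-cis-RA at 500 or 100 nM final alongside test compound for 18 h at 37 C.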

Test [11] has as its target Retinoic acid receptor RXR-alpha (Homo sapiens) (UniProt P19793). Described as above. Conditions: HEK293T RXRa-UAS-bla, beta-lactamase ratio, antagonist mode. In short, it runs like this:
as §2

The nature of test [12]: qHTS assay for small molecule activators of the nuclear factor-kappa B (NF-kB) signaling pathway (AID 651749; active means well fitted activation curve with a large enough effect in the signal ratio; the % refers to the signal ratio; further: series mostly up to about 77 µM; % of control where 0% means no effect). Conditions: NF-kB-bla ME-180 cells, beta-lactamase FRET ratio, 16 h; activation: stronger effect = higher value. In short, it runs like this:
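ME-180 cells stably carrying a beta-lactamase reporter under an NF-kB response element were exposed to compound or DMSO vehicle for 16 hr at 37C, 5% CO2. Pathway activation was read by FRET, since reporter expression disrupts FRET.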

Test [13] in a line: qHTS assay for environmental chemicals that activate the Aryl hydrocarbon Receptor (AhR) signaling pathway (AID 651777). Further: % of control where 0% means no effect; nearly all actives have a fitted effect of over 15% in size. Conditions: 1A2-DRE human hepatoma cells, luciferase, 24 h; activation: stronger effect = higher value. An outline of the steps: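 Luminescence (One-Glo, 30 min, room temperature) reports AhR-driven luciferase in stably transfected human hepatoma cells bearing DRE and CYP1A2 promoter. Cells (1,200/well) were treated with compound for 24 hr at 37 C in qHTS format.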

Test [14] can be described thus: qHTS assay for small molecule agonists of the antioxidant response element (ARE) signaling pathway measured by Nrf2-dependant transcriptional activity (AID 720636; active means well fitted curve in the direction sought with a large enough effect in the repeat runs; an effect the other way counts as inactive or inconclusive; further: % of control where 0% means no effect). An outline of the steps:
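Nrf2-dependent transcription read as ONE-Glo luciferase signal from ARE-luc HepG2 reporter cells after 16 hr compound treatment at 37 C, 5% CO2, in assay medium with 1% dialyzed FBS.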

Test [15] is described as follows: qHTS assay for small molecule agonists of the antioxidant response element (ARE) signaling pathway measured by Nrf2-dependant transcriptional activity - cell viability counter screen (AID 720653; active means well fitted curve in the direction sought with a large enough effect in the repeat runs; an effect the other way counts as inactive or inconclusive; further: on the % scale 0 is the no-effect control and ±100 the full control effect). Conditions: ARE-bla HepG2 viability, CellTiter-Glo ATP luminescence, 16 h; max response: stronger effect = lower value. An outline of the steps:
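ARE-bla HepG2 cells (2,000/well) rested 5 hrs at 37C/5% CO2, then exposed to compounds in DMSO for 16 hrs. Viability was read in the same wells as intracellular ATP by luminescence, 30 min at room temperature after reagent addition.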

Test [16] can be described thus: qHTS assay for cell viability of HEK293 cells (AID 743288). Further: on the % scale 0 is the no-effect control and ±100 the full control effect; nearly all actives have a fitted effect of over 50% in size. Conditions: ATP luminescence (CellTiter-Glo), 18 h; max response: stronger effect = lower value. An outline of the steps: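 Luminescent ATP quantitation served as the viability read-out. Cells (parental HEK293, 2,000/well) received compounds after at least 5 h at 37 C and were exposed for 18 h before a 30 min room-temperature reagent step.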

Test [17] in a line: qHTS assay for cell viability of the p53RE-bla HCT-116 cell line (AID 743292). Further: on the % scale 0 is the no-effect control and ±100 the full control effect; nearly all actives have a fitted effect of over 55% in size. An outline of the steps: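 ATP-based luminescent viability (CellTiter-Glo, 30 min RT) after 16 h compound treatment at 37 C of p53RE-bla HCT-116 cells, seeded at 4,000 cells/well and rested 5 h before dosing.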
Test [18] addresses Nuclear receptor subfamily 1 group I member 2 (Rattus norvegicus) (UniProt Q9R1A7). Put plainly: qHTS assay for small molecule activators of the rat pregnane X receptor (rPXR) signaling pathway (AID 651751; call rule not given here; further: 0% is about no effect). Conditions: rPXR reporter cells, luciferase (One-Glo), 24 h.
A short description of test [19]: qHTS assay for small molecule activators of the human pregnane X receptor (PXR) signaling pathway (AID 720659; call rule not given here; further: 0% is about no effect).
Test [20] has as its target Peroxisome proliferator-activated receptor alpha (Homo sapiens) (UniProt Q07869). Put plainly: qHTS assay for small molecule agonists of the peroxisome proliferator-activated receptor alpha (PPARalpha) signaling pathway (AID 651778). Further: % of control where 0% means no effect. Conditions: PathHunter PPARalpha complementation, chemiluminescence, 6 h; max response: stronger effect = higher value. An outline of the steps:
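Cells plated at 2,000/well and held overnight at 37 C, 5% CO2, then compound added by pin tool for 6 hr; after PathHunter detection reagent and 60 min at room temperature, chemiluminescence from enzyme complementation was read.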

Records with an inconclusive call do not appear. Active and inactive are the calls of the source. Unless noted, the call rests on the fitted dose curve; in most records, active means well fitted curve in the direction sought with a large enough effect; inconclusive means small, poorly fitted or top-dose-only effect, or another doubt; inactive means no such curve, though single readings can be large; an effect the other way counts as inactive or inconclusive.

Sequence of Thyroid hormone receptor beta (Homo sapiens) (P10828 whole entry, looked up): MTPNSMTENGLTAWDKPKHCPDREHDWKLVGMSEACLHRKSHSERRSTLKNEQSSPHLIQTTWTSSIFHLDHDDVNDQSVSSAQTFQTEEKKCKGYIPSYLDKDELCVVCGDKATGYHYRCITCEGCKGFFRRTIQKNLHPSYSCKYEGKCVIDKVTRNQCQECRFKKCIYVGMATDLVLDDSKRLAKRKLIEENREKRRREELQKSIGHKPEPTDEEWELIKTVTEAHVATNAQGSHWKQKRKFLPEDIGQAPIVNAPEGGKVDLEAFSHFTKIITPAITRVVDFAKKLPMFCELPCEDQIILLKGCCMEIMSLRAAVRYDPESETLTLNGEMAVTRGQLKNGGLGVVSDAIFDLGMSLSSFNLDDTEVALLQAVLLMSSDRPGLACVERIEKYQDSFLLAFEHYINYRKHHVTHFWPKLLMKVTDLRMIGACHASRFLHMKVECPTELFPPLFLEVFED
Sequence of Retinoic acid receptor RXR-alpha (Homo sapiens) (P19793 whole entry, looked up): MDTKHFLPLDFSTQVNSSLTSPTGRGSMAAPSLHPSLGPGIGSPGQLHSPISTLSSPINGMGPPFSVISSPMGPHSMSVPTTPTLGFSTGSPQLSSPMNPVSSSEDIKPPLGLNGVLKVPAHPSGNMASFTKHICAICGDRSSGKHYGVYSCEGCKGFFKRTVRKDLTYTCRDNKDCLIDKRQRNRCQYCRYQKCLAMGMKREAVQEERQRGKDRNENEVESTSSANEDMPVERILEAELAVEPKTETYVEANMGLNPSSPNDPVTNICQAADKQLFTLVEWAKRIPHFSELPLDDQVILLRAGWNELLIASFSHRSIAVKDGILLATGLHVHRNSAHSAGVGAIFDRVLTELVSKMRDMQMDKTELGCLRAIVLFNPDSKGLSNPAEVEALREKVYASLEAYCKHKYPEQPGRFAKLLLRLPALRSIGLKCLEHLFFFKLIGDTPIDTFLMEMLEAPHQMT
Sequence of Peroxisome proliferator-activated receptor alpha (Homo sapiens) (Q07869 whole entry, looked up): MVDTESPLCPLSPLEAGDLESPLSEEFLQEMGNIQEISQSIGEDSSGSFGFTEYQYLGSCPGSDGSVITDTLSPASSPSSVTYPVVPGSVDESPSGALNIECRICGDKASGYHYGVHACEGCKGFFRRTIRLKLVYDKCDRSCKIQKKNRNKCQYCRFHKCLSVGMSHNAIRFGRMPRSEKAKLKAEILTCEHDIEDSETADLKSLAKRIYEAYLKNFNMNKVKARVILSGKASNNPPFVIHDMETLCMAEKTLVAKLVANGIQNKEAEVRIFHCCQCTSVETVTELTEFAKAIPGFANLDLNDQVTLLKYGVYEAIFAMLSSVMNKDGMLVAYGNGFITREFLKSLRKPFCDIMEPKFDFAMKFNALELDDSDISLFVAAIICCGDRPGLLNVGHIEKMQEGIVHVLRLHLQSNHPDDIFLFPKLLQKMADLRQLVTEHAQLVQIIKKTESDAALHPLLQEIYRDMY
Sequence of Glucocorticoid receptor (Homo sapiens) (P04150 whole entry, looked up): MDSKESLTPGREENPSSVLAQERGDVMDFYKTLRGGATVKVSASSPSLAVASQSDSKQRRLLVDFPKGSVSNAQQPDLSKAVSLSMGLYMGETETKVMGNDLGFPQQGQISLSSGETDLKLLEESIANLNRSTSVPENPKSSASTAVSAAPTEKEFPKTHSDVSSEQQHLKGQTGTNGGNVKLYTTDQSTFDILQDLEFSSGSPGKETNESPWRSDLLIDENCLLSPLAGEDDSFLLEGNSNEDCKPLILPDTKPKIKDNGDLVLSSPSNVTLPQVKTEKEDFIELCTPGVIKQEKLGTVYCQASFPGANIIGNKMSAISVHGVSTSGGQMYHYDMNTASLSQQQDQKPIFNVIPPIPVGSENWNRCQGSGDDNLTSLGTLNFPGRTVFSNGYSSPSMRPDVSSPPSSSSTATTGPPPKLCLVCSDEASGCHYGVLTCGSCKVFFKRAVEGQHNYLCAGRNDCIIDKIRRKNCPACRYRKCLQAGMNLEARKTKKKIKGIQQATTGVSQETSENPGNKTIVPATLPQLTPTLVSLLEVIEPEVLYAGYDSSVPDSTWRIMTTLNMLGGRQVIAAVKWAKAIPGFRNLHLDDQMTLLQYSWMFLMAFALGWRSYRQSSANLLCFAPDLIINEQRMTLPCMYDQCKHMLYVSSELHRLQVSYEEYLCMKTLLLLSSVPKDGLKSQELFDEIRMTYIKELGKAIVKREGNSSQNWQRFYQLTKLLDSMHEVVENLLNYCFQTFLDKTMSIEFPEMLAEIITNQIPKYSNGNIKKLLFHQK
Sequence of Estrogen receptor (Homo sapiens) (P03372 whole entry, looked up): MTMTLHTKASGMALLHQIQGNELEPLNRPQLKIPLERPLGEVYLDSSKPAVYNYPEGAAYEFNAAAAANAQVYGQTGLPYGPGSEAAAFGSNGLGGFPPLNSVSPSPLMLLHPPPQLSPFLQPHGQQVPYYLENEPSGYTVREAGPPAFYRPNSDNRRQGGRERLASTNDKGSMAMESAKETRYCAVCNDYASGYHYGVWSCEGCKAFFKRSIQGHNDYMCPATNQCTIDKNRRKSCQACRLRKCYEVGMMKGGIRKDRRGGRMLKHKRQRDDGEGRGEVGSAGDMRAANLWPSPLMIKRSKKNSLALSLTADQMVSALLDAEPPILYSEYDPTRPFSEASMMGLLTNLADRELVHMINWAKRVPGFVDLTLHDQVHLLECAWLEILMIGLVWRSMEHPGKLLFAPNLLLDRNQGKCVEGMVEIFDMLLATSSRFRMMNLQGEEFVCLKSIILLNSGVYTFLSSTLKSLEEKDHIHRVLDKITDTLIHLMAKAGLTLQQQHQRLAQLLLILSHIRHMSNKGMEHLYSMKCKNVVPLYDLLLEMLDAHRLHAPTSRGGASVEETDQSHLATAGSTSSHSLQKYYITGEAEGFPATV
Sequence of Nuclear receptor subfamily 1 group I member 2 (Rattus norvegicus) (Q9R1A7 whole entry, looked up): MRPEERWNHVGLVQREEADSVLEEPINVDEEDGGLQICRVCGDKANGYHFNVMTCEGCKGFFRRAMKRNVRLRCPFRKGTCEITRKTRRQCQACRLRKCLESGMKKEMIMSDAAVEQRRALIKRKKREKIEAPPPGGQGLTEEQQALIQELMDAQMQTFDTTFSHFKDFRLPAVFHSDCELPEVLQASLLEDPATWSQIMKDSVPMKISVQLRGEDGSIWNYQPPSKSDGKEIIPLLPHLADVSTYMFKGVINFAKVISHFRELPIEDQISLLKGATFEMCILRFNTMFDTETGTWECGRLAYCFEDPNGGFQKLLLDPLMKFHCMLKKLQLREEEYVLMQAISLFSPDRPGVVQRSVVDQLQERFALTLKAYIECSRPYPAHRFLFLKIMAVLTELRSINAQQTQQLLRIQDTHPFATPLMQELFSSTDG

Regarding `CCCCCCCCCCCCCCN`, the Potency result in test [1], in test [2], in test [4], in test [6], in test [8] and in [9] was “inactive” each time. The Potency entry in test [14] and in [17] was “inactive” in each case. The activation is -4.59% (inactive) in [3], -1.74% (inactive) in [12] and -0.123% (inactive) in [13]. Also, the max response in test [5] is -7.23%; in test [7] it was -19.1%; in test [10], -5.44%; in [11], -5.01% (inactive); in [15], 4.41% (inactive); in [16], -3.28% (inactive). In addition, the max response in [18] was 1.71% (inactive). In addition, in [19], the call was inactive.

Take `CCCCCCCCCC(C)=O`: the Potency result in [1], in test [2], in test [4], in test [6], in [8] and in test [9] was “inactive” throughout. Moreover, the Potency result in test [14] and in test [17] was “inactive” each time. Also, the activation in test [3] was -12.1% (inactive); in test [12], 0.316% (inactive). The max response in test [5] is 26.8%; in test [7], -16.2%; in test [10], -6.07%; in test [11] it was -4.81% (inactive); in [15], -10.8% (inactive); in test [16], -5.17% (inactive). Besides, in test [18], the max response was -2.12% (inactive). Further, the call in test [19] was inactive.

On to `O=C1CCCC/C=C/CCCCCCCCCO1`, for which the Potency entry in [1], in test [2], in [4], in test [6], in test [8] and in [9] was “inactive” in each case. In addition, the Potency result in test [14] and in test [17] was “inactive” each time. The activation in [3] was -15.4% (inactive); in test [12], -0.561% (inactive); in test [13], -0.496% (inactive). Further, the max response in test [5] was -0.124%; in [7] it was -14.2%; in test [10] it was -16.9%; in [11], 5.91% (inactive); in test [20], 11.1% (inactive); in test [15], 0.0367% (inactive). Also, the figures for the max response in test [16] and in [18] were 4.39% (inactive) and -0.578% (inactive), respectively. In addition, the result in [19] was inactive.

In the case of `CCCCCCCCCc1ccccc1`, the Potency result in test [1], in test [2], in test [4], in test [6], in test [8] and in test [9] was “inactive” each time. The Potency result in test [14] and in test [17] was “inactive” in each case. Moreover, the values for the activation in test [3], in test [12] and in test [13] were -4.94% (inactive), -0.21% (inactive) and 0.637% (inactive), respectively. In addition, the max response in test [5] is 1.13%; in [7], -8.55%; in test [10], -10.2%; in [11], 2.35% (inactive); in test [20], -0.702% (inactive); in test [16] it was 2.81% (inactive). For the same compound, in [18], the max response is 1.1% (inactive). For the same compound, the compound was called inactive in [19].

Regarding `C=C(C)C(=O)OCCOC(=O)C(=C)C`, the Potency entry in [1], in test [2], in test [4], in test [6], in test [8] and in test [9] was “inactive” in each case. Further, the Potency entry in [14] and in test [17] was “inactive” each time. Moreover, the values for the activation in [3], in test [12] and in test [13] were -0.861% (inactive), -0.69% (inactive) and -1.11% (inactive), respectively. For the same compound, the max response in test [5] is -2.87%; in [7], 0.328%; in test [10], -22.3%; in [11] it was -2.81% (inactive); in [20], -3.02% (inactive); in [15], -15.5% (inactive). In test [18], the max response was -5.37% (inactive). Moreover, in [19], the compound was classed as inactive.

`CCCCCC1CCC(=O)O1` (stereo not drawn): the Potency entry in test [1], in [2], in test [4], in test [6], in [8] and in test [9] was “inactive” throughout. Besides, the Potency result in test [17] was “inactive”. In addition, the values for the activation in [3] and in test [12] were -5.15% (inactive) and -1.34% (inactive), respectively. For the same compound, the max response in test [5] is 31.3%; in test [7], -5.36%; in test [10], -5.89%; in test [11], 2.03% (inactive); in test [20], -1.42% (inactive); in [15], 1.26% (inactive). Also, the figures for the max response in [16] and in test [18] were -7.91% (inactive) and 2.69% (inactive), respectively. The call in [19] was inactive.

These data come from PubChem BioAssay (NCATS).
